Pf growth 96h – Primary qHTS for delayed death inhibitors of the malarial parasite plastid, 96 hour incubation | P. falciparum luciferase reporter growth, 96 h | Potency, µM (highest dose often 28.7 µM), usual class: inhibitors | 320,000 compounds, 6.9% hits
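Two parasite generations (96 h, 37 C, 5% CO2) of compound exposure in infected erythrocytes (0.05% parasitemia, 2% hematocrit). Luciferase-reporter P. falciparum; decreased luminescence indicates inhibited growth, aimed at apicoplast-acting delayed death.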
Shiga inhibitor – A qHTS for Small Molecule Inhibitors of Shiga Toxin. Vero cells, Shiga toxin protein synthesis inhibition reporter. inhibition, % at 38.7 µM. 290,000 compounds, 9.2% hits. AID 2315, 2010; in the data active = inhibition mostly above about 28%, no sharp cut-off; inactive = mostly below about 43%
CHX counter – Cycloheximide Counterscreen for Small Molecule Inhibitors of Shiga Toxin; cell reporter, cycloheximide protein synthesis inhibition counterscreen; max response, %; 300,000 compounds, 12% hits; AID 2314, 2010; in the data active = max response mostly above about 13%, no sharp cut-off; inactive = mostly below about 14%; also: read at 38.3 µM for the half of the compounds with a filed dose
HCMV antiviral – qHTS Assay for inhibitors of the human cytomegalovirus (HCMV) | HFF cells, HCMV-luciferase reporter, 72 h; hits give low values | activity change, negative = inhibition, % at 57.5 µM | 410,000 compounds, 4.5% hits | AID 1259415, 2018; in the data active = activity change below about -60%; inconclusive = no clear call, values can overlap the other calls; inactive = above about -39%
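Luciferase read-out from HCMV-luciferase-infected HFFs (MOI 1 PFU/cell) 72 h post infection at 37C; compounds added after 16 h cell attachment; activity normalized between buffer-only basal and Salinomycin (10uM) inhibitor controls.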
Pf growth 48h – Primary qHTS for delayed death inhibitors of the malarial parasite plastid, 48 hour incubation | P. falciparum luciferase growth in erythrocytes, 48 h | Potency, µM (doses to about 28.7 µM), most hits filed as inhibitors | 310,000 compounds, 5.9% hits
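Firefly luciferase activity from engineered P. falciparum reports growth; inhibitors lower the luminescent signal. Cultures contained 2% hematocrit erythrocytes at 0.1% final parasitemia.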
Of the large screens only hits and unclear results are named; the others gave an inactive call. This is a sample that favours compounds with a hit; in the whole collection about 20% have one here. Unless noted, calls follow the shape of the dose curve; as a rule, active = well fitted inhibition curve with a large enough effect; inconclusive = small, poorly fitted or top-dose-only effect, or another doubt; inactive = no such curve, though single readings can be large or run the other way.

Cc1nc2ccc(NC(=O)Cc3c(F)cccc3Cl)cc2s1	Shiga inhibitor 52.5, CHX counter 30.9
CC1(C(=O)Nc2cccc(Oc3ccccc3)c2)CCN1Cc1cc2ccccc2o1 (centres undefined)	none (no result: Pf growth 96h, Shiga inhibitor, CHX counter, Pf growth 48h)
O=C(CNC(=O)c1ccco1)OCc1c(F)cccc1Cl	CHX counter 20 (no result: Pf growth 96h)
Cc1cc(C)n(-c2n[nH]c(=O)c3ccccc23)n1	none
COc1ccc(CCN(C)C2CCCN(C(=O)Cn3cnnn3)C2)cc1OC (centres undefined)	CHX counter 12
CCOc1ccc(CNC(=O)Cn2nc(C)c3nn(-c4ccc(Cl)cc4)c(C)c3c2=O)cc1	none (no result: Pf growth 96h, Shiga inhibitor, CHX counter, Pf growth 48h)
CCCN(CCC)Cc1cc(=O)oc2ccc3ccccc3c12	none (no result: Pf growth 96h, Shiga inhibitor, CHX counter, Pf growth 48h)
CCNC(=S)N1CCC(c2nc3ccccc3s2)CC1	none
CCC(C(=O)NC(C)(C)C)N(Cc1cccs1)C(=O)CNS(=O)(=O)c1ccccc1 (centres undefined)	Pf growth 48h 2.33µM
O=C(NC1CCCC1)c1ccc(Br)o1	none (no result: Pf growth 48h)
Cc1ccc(-c2cc(C(=O)Nc3cnn(C45CC6CC(CC(C6)C4)C5)c3)no2)cc1	Pf growth 48h inconclusive
Cc1ccccc1OCc1nc2ccccc2[nH]1	Shiga inhibitor 62.0, CHX counter 56.8
O=C1CCc2cc(S(=O)(=O)N3CCC(C(=O)NCCC4=CCCCC4)CC3)ccc2N1	Pf growth 96h 0.828µM, HCMV antiviral -98.5 (no result: Pf growth 48h)
O=[N+]([O-])c1cccc(S(=O)(=O)Nc2cccc(-c3ccc(N4CCCC4)nn3)c2)c1	Pf growth 96h 6.6µM, Pf growth 48h inconclusive (no result: Shiga inhibitor, CHX counter)
Cc1cc(OCC(=O)NCC2(N3CCN(C)CC3)CCCCC2)cc(C)c1Cl	HCMV antiviral -82 (no result: Pf growth 96h, Shiga inhibitor, CHX counter, Pf growth 48h)
Fc1ccc(-c2noc(C3CCN(Cc4cccnc4)CC3)n2)cc1	Shiga inhibitor 28.2, CHX counter 19.0, Pf growth 48h inconclusive
COC(=O)c1ccc(NC(=O)C2CCN(c3ncnc4c3nc3n4CCCCC3)CC2)cc1	none (no result: Pf growth 96h, Shiga inhibitor, CHX counter, Pf growth 48h)
c1ccc(CNc2nc3ccccc3[nH]2)cc1	CHX counter 26
CCOC(=O)COc1ccc2c(C#N)c3ccccn3c2c1	none
C/C(=N\Nc1nncc2ccccc12)c1cccc(OC(F)F)c1	Shiga inhibitor 65.4, CHX counter 20.4
Cc1ccc(O)c(Nc2ncnc3ccccc23)c1	Pf growth 48h inconclusive
CC(C)OCCCN(C)C1CCN(S(=O)(=O)c2ccc(-c3cc(C(F)(F)F)no3)s2)CC1	Pf growth 96h inconclusive, Pf growth 48h 12µM
CC/C(=N\Nc1ccnc2cc(Cl)ccc12)c1ccc(O)cc1	Pf growth 96h 1.3µM, Pf growth 48h 1.7µM
O=C(N/N=C/c1ccc2c(c1)OCO2)c1ccc(COc2cccc3cccnc23)cc1	Pf growth 96h inconclusive, Shiga inhibitor 81.9, CHX counter 35.7, Pf growth 48h inconclusive
O=C(NCCCN1CCN(c2ccccc2)CC1)c1nnc(Cc2ccc(F)cc2)o1	none (no result: Pf growth 96h, Shiga inhibitor, CHX counter, Pf growth 48h)
OCc1ncc(-c2ccccc2)s1	HCMV antiviral inconclusive
O=C(Nc1ccccc1)c1ccncc1	none
CCc1nn(C(CC)C(=O)NCCc2ccc(OC)cc2OC)c(=O)c2cc3occc3n12 (centres undefined)	none
CCOc1cc(CNCCSc2nnnn2C)cc(Cl)c1OCc1ccc(Cl)cc1	none (no result: Pf growth 96h, Shiga inhibitor, CHX counter, Pf growth 48h)
COc1cc2c(cc1OC)C(C)N(C(=O)C1COc3ccccc3O1)CC2 (centres undefined)	HCMV antiviral -65.1 (no result: Pf growth 96h)
CC(C)c1ccc(S(=O)(=O)N2CCC(C(=O)NCc3ccco3)CC2)cc1	Pf growth 96h 2.6µM, Pf growth 48h 3.3µM (no result: Shiga inhibitor, CHX counter)
CC(=O)c1cccc(NC(=O)CCOc2ccccc2)c1	Shiga inhibitor 51, CHX counter 25
CCOC(=O)N1CCN(C(=O)c2ccccc2NC(=O)c2ccc(F)cc2)CC1	none
COc1ccc(-c2nc3ncccn3c2Br)cc1	Shiga inhibitor 73, CHX counter 28
COc1oc(-c2ccccc2)nc1C(F)(F)F	none
Cn1c(=O)n(C)c2cc(NC(=O)CCl)ccc21	Pf growth 96h inconclusive, CHX counter 23, HCMV antiviral -104, Pf growth 48h 1.5µM
Cn1c(SCC2CCCCC2)nnc1-c1ccncc1	Pf growth 96h inconclusive, CHX counter 16.3
CC(C)C(=O)Nc1cccc(C(=O)Nc2nccs2)c1	CHX counter 15
CCOC(=O)Cn1c(-c2ccccc2)cc(SC)c(C#N)c1=O	none
CCOC(=O)c1csc(NC(=O)c2ccc(C#N)cc2)n1	none
O=c1cc(C(F)(F)F)nc(SC/C=C/c2ccccc2)[nH]1	none (no result: HCMV antiviral)
CCN(CC)C(=O)c1ccc(NC(=O)Nc2ccccc2F)cc1	CHX counter 16.0
O=C(COc1ccc(F)cc1)Nc1ccc2nc(SCc3ccccc3)sc2c1	none (no result: Pf growth 96h, Shiga inhibitor, CHX counter, Pf growth 48h)
CCCCNC(=O)c1nc2ccccc2nc1-c1cccc(OC(F)(F)F)c1	none (no result: Pf growth 96h, Shiga inhibitor, CHX counter, Pf growth 48h)
O=C(c1ccccc1Br)N(CCc1ccccc1)C(CCc1ccccc1)c1nc2ccccc2[nH]1 (centres undefined)	none (no result: Pf growth 96h, Shiga inhibitor, CHX counter, Pf growth 48h)
CCNC(=O)C1(C)CCCN(C(=O)c2ccc(C(F)(F)F)nc2C)C1 (centres undefined)	none (no result: Pf growth 96h, Shiga inhibitor, CHX counter, Pf growth 48h)
CC(C)C1=NN(C(=O)c2ccccc2)C(O)(C(C)(C)C)C1 (centres undefined)	CHX counter 29.0
COc1cccc(CN2CCN(c3nc4nonc4nc3N3CCCCC3)CC2=O)c1	Pf growth 96h inconclusive, Pf growth 48h inconclusive
C[C@H]1CN([C@@H](C)CO)C(=O)CCCn2nncc2CO[C@@H]1CN(C)C(=O)Nc1cccc2ccccc12	none (no result: Pf growth 96h, Shiga inhibitor, CHX counter, Pf growth 48h)
COc1cc(CN2CCCCC2C(=O)Nc2ccc(Oc3ccccc3)nc2)ccc1O (centres undefined)	Shiga inhibitor 81, CHX counter 55, Pf growth 48h inconclusive
COC(=O)c1ccc(CSc2nccn2C)cc1	Shiga inhibitor 65, CHX counter 52 (no result: Pf growth 96h)
CN1C(=C2C(=O)OC(C)(C)OC2=O)Sc2ccccc21	Shiga inhibitor 117, CHX counter 44
COC(=O)[C@@]1(Cc2ccc(F)cc2)[C@H]2c3cc(C(=O)N(C)C)n(Cc4ccc(S(C)(=O)=O)cc4)c3C[C@H]2CN1C(=O)c1ccccc1	none (no result: Pf growth 96h, Shiga inhibitor, CHX counter, Pf growth 48h)
COc1ccc(-c2cc(C(C)=O)c(C)n2CCC(=O)Nc2ccc(C(F)(F)F)cc2)cc1	none (no result: Pf growth 96h, Shiga inhibitor, CHX counter, Pf growth 48h)
O=C(NCCN1CCOCC1)c1ccccc1N1C(=O)[C@@H]2Cc3c([nH]c4ccccc34)C(c3ccccc3)N2C1=O (some centres undefined)	Pf growth 96h inconclusive, Pf growth 48h inconclusive
COc1ccccc1OCCNC(=O)Nc1cc(F)c(F)cc1Cl	none
